Where “and” joins values, the source holds several entries; their conditions need not be identical. Equal values may be shown once. Among all 320,000 compounds or so, about 2,200 (0.69%) were called active.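 Rule for the calls: active = inhibition above the mean of all tested compounds plus 3 SD, cutoff set per campaign (cut at about 30% in these data); inactive = the rest.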 The list comes from a sample in which actives are over-represented; it also holds similar structures and randomly drawn compounds. Where a structure was tested more than once in an assay, its records may differ in their call.
The molecules below were run against Bcl-2-like protein 1 (Homo sapiens) (UniProt Q07817) (assay: inhibitors of human Bcl-xL, primary screen, biochemical, fluorescence polarization, HTS (AID 2129;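 note: 0% = DMSO wells and 100% = unlabeled Bim-BH3 peptide competitor; inhibitors lower millipolarization by displacing the labeled peptide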)). Settings: GST-Bcl-xL / FITC-Bim BH3 peptide fluorescence polarization; at 10.9 µM; stronger effect = higher value.
Chain of Bcl-2-like protein 1 (Homo sapiens) (Q07817 whole entry, looked up): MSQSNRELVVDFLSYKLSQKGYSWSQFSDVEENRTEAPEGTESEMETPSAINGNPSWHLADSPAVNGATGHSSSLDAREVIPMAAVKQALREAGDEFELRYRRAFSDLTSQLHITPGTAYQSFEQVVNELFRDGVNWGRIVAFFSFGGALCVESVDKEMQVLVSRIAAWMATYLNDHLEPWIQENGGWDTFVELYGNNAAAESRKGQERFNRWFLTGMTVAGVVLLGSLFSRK

Row | Structure (SMILES) | inhibition
1 | O=S(=O)([N-]c1nc2ccccc2nc1-[n+]1ccc(Cc2ccccc2)cc1)c1ccc(Br)s1 | 82.6% (active)
2 | CN(C)/C=C1/Nc2ccccc2C1=O | 18.7% (inactive)
3 | CCOc1ccc(/C=N/OCC(=O)NCc2cccs2)cc1 | 2.85% (inactive)
4 | CCCCOC(=O)CNc1nnc(SCC(=O)OCC)[nH]c1=O | 15.6% (inactive)
5 | Clc1ccccc1CSc1nnc(-c2ccco2)c(-c2ccco2)n1 | 37% (active)
6 | O=C(NCc1ccccn1)Nc1ccc(Cl)cc1 | 1.5% (inactive)
7 | O=C(Nc1nnc(SCc2ccccc2Cl)s1)c1cccc([N+](=O)[O-])c1 | 9.99% (inactive)
8 | O=C1CCC(=O)N(O)CCCCCNC(=O)CCC(=O)N(O)CCCCCNC(=O)CCC(=O)N(O)CCCCCN1 | 6.42% (inactive)
9 | CCCN1C2=C(C(=O)CCC2)C(c2ccc(O)c(Br)c2)C2=C1CCCC2=O | 37.8% (active)
10 | O=C(NCc1ccncc1)C1CCCN(S(=O)(=O)c2ccc(Br)cc2)C1 (stereo not given) | 9.21% (inactive)
11 | COCCNC(=O)C(c1ccc(C)cc1)N(C(=O)CCC(=O)Nc1ccccn1)c1cccc(C)c1 (stereo not given) | 3.67% (inactive)
12 | COC(=O)[C@H]1[C@H]2C[C@H]3c4[nH]c5ccccc5c4CCN3C[C@@H]2CC[C@@H]1O | 6.53% (inactive) and 60% (active)
13 | COc1ccc(OCC(O)CN(C)C(=O)C(C)Oc2ccccc2)cc1 (stereo not given) | -1.74% (inactive)
14 | Cc1noc(C)c1CSCC(=O)Nc1nc2ccc(Oc3ccccc3)cc2s1 | 3.02% (inactive)
15 | O=C(COc1ccc(Cl)cc1)NCCS(=O)(=O)N1CCN(c2ccc(F)cc2)CC1 | 5.68% (inactive)
16 | O=C(CSC(=S)N1CCCCC1)c1c(F)cccc1F | 3.52% (inactive)
17 | CCCOc1ccc(C2c3c(oc4cc(C)c(C)cc4c3=O)C(=O)N2CCCN2CCOCC2)cc1 (stereo not given) | 11.6% (inactive)
18 | COC1=C(N2CCOCC2)C(=O)c2ccccc2C1=O | 1.64% (inactive)
19 | COC(=O)c1sc(=S)n(-c2ccc(Cl)cc2)c1C | 8.78% (inactive)
20 | COc1ccccc1C(=O)Nc1ccccc1C(=O)Nc1ccccc1 | -2.98% (inactive)
21 | COc1ccc(-c2cc(C(=O)N(C)Cc3ccccc3)c3ccccc3n2)cc1 | 4.34% (inactive)
22 | O=C(CNC(=O)c1ccc(F)cc1)c1ccccc1 | -1.14% (inactive)
23 | C/C(=N\NC(=O)c1ccoc1C)c1ccccc1O | 4.04% (inactive)
24 | CCOc1nc(OCC)nc(-n2cc(-c3ccccc3)nn2)n1 | 6.35% (inactive)

Row | Structure (SMILES) | inhibition
25 | COc1ccc(C(=O)N(Cc2ccccc2)c2ccc(C)cc2)cc1S(=O)(=O)N1CCOCC1 | 5.85% (inactive)
26 | CC(C)c1ccc(NC(=S)NNc2ccc(Cl)c(C(=O)O)c2)cc1 | 115% (active)
27 | COc1ccccc1-n1cnc2cc(NS(=O)(=O)c3ccccc3)ccc21 | 2.73% (inactive)
28 | Cc1ccc(CNS(=O)(=O)c2ccc3c(c2)N(C)CCO3)cc1 | 8.25% (inactive)
29 | COc1ccc(CNc2nc3c(c(=O)[nH]c(=O)n3C)n2Cc2ccccc2)cc1 | 2.21% (inactive)
30 | CCc1cccc(C)c1N(C(=O)Cn1c(CO)nc2ccccc21)C(C)COC (stereo not given) | 58.5% (active)
31 | CN1C(C)(C)CC(NC(=O)CCC(=O)NC2CC(C)(C)N(C)C(C)(C)C2)CC1(C)C | 2.66% (inactive)
32 | O=C(CNC(=O)c1ccccc1F)c1ccc(Br)cc1 | -3.61% (inactive)
33 | C=CCNc1nnc(SCC(=O)N2CCCCC2)c2ccccc12 | 108% (active)
34 | CCOC(=O)c1c(C)n(C)c2ccc(OC)c(NC(=O)CN3CCC4(CC3)OCCO4)c12 | -7.5% (inactive)
35 | COc1ccc(CNC(=O)C2CCN(S(=O)(=O)c3ccc(SC)cc3)CC2)cc1 | 9.54% (inactive)
36 | COc1ccccc1C1CCN(c2ccc([N+](=O)[O-])cn2)CC1 | 6.64% (inactive)
37 | Cn1c(CC(=O)NNC(=O)c2ccccc2F)nc2ccccc21 | 4.35% (inactive)
38 | COc1ccc(CCn2ccc(O)c(Cc3ccc(Cl)cc3Cl)c2=O)cc1OC | 4.67% (inactive)
39 | CCCn1c(C(C)Nc2nc(-c3ccc(C)cc3)cs2)nc2cc(Cl)c(N3CCCCC3)cc21 (stereo not given) | 4.98% (inactive)
40 | COc1cc(CN(C)Cc2nc3cc(C(F)(F)F)ccc3c(=O)[nH]2)ccc1OC(F)F | -2.06% (inactive)
41 | CC1(C)CCc2nc(SCc3ccccc3)c(C#N)cc2C1 | 4.14% (inactive)
42 | Cc1cc2oc(=O)cc(CN(C)Cc3ccc(OC(F)F)cc3)c2cc1Cl | 0.69% (inactive)
43 | CCOC(=O)c1c(-c2ccccc2)oc2cc(Br)c(O)c(C=O)c12 | 11.5% (inactive)
44 | CCOc1ccc(C(=O)NC(C(=O)NCc2ccccn2)C(C)C)cc1 (stereo not given) | -3.49% (inactive)
45 | NS(=O)(=O)c1ccc(NC(=O)COC(=O)c2cc3ccccc3oc2=O)cc1 | 3.99% (inactive)
46 | Cc1ccc(NC(=S)NC(=O)c2ccc(-c3ccccc3)cc2)cc1 | 1.62% (inactive)
47 | Cc1coc2c(O)cc3c(c12)OC1(N2CCCCC2)C(=O)NCCCC31 (stereo not given) | 39% (active)
48 | CCSc1nc2sc3c(c2c(=O)[nH]1)CC(C)(C)OC3 | 4.34% (inactive)

Row | Structure (SMILES) | inhibition
49 | COc1cc([C@H](Cc2ccccc2)NC(C)=O)oc(=O)c1 | 48.2% (active)
50 | Cc1nn2c(c1-c1ccccc1)N=C(c1ccco1)CC2c1ccccc1 (stereo not given) | 3.95% (inactive)
51 | CCNC(=O)Nc1ccc(S(=O)(=O)Nc2cnc(C)nc2C)cc1 | 0.51% (inactive)
52 | Cc1ccccc1NC(=O)Cc1nc(COC(=O)c2ccc(C(F)(F)F)cc2)cs1 | -1.31% (inactive)
53 | COc1ccccc1N1CC(C(=O)NCCN2C(=O)S/C(=C\c3cccnc3)C2=O)CC1=O (stereo not given) | 9.93% (inactive)
54 | CCCCCCCNc1nc(Cl)nc(NCCO)n1 | 5.24% (inactive)
55 | NS(=O)(=O)c1ccc(N=Nc2c(O)[nH]c3ccc(Br)cc23)cc1 | 37.1% (active)
56 | COc1ccc(-c2onc3ccc(C(C)=O)cc23)cc1 | 178% (active)
57 | CCC(CC)c1nnc(NC(=O)/C=C/c2ccco2)s1 | 4.39% (inactive)
58 | COc1cccc(Nc2ncccc2C(=O)O)c1 | 6.39% (inactive)
59 | COc1ccc2nc(N3CCCC(O)C3)c(C#N)cc2c1 (stereo not given) | 32% (active)
60 | Cc1ccc(NC(=O)CN(C)S(=O)(=O)c2cnc[nH]2)cc1C | 2.37% (inactive)
61 | Cc1ccc(/C=C(\C#N)C(=O)Nc2cccc3ncccc23)o1 | 102% (active)
62 | O=C(N/N=C/c1sc(N2CCCCC2)nc1-c1cccs1)c1cccnc1 | -12.1% (inactive)
63 | CN(C(=O)COC(=O)c1nc(Cl)ccc1Cl)C1CCS(=O)(=O)C1 (stereo not given) | -2.39% (inactive)
64 | CCC1(C)Cc2c(sc3nc(SC)[nH]c(=O)c23)CO1 (stereo not given) | 0.11% (inactive)
65 | CCc1ccc(NC(=O)Nc2ccncc2)cc1 | -0.23% (inactive)
66 | CCN1C(=O)CS/C1=N\c1nccs1 | 1.94% (inactive)
67 | CCn1c(SCC(=O)NC2=NCCS2)nnc1C(C)NC(=O)c1ccccc1F (stereo not given) | -1.19% (inactive)
68 | COCCCNC(=S)N(Cc1ccccc1)Cc1ccc(F)cc1 | 3.88% (inactive)
69 | O=C(c1cccs1)n1nc(NCc2ccccc2)nc1NCc1ccccc1 | -2.31% (inactive)
70 | O=C(O)c1cc(Cl)c(Cl)cc1C(=O)Nc1cccc2ncccc12 | 5.65% (inactive)
71 | O=C(CCCn1c(SCC(=O)c2ccccc2)nc2ccccc2c1=O)NCC1CCCO1 (stereo not given) | -3.16% (inactive)
72 | CC(=O)n1c(C=Nc2ccccc2)c(O)c2ccccc21 | -15.2% (inactive)

Row | Structure (SMILES) | inhibition
73 | Cc1cc2occ(CC(=O)NNC(=O)c3ccccc3F)c2cc1C | 0.46% (inactive)
74 | C/C(=N\Nc1ncc(Cl)cc1Cl)c1ccc(S(=O)(=O)NCc2ccco2)cc1 | 3.34% (inactive)
75 | Cc1ccc2nc(N3C(=O)C(O)=C(C(=O)c4ccco4)C3c3cccc(O)c3)sc2c1 (stereo not given) | 2.1% (inactive)
76 | CCOc1cc(NC(=S)NCCCOC)c(OCC)cc1NC(=O)c1ccco1 | 1.13% (inactive)
77 | COc1ccc(NS(=O)(=O)c2ccc(F)cc2F)cn1 | 3.96% (inactive)
78 | O=C(CSc1nc2ccccc2c(=O)n1-c1ccc(F)cc1)NC1CC1 | 6.71% (inactive)
79 | CNC(=O)c1cccc2nc3ccccc3nc12 | 8.33% (inactive)
80 | Nc1cccc2c1C(=O)N(Cc1nnc(-c3ccccc3Br)o1)C2=O | 48% (active)
81 | O=C(c1cc(=O)c2ccccc2o1)N1CCN(c2ccccc2)CC1 | -0.91% (inactive)
82 | CCCc1cc(=O)[nH]c(SCC(=O)c2c(N)n(CC(C)C)c(=O)n(C)c2=O)n1 | -0.53% (inactive)
83 | CCCCC1=CC2=CC(=O)C(C)(OC(=O)CC)C(=O)C2=CN1CCCOC(C)C (stereo not given) | 25.5% (inactive)
84 | Cc1nn(Cc2ccccc2)c(C)c1CNC(=O)c1ccc(F)c(S(=O)(=O)N2CCOCC2)c1 | 114% (active)
85 | O=C(COC(=O)c1ccco1)NCc1ccc(Cl)cc1 | 3.7% (inactive)
86 | Cc1ccc2nc(COc3ccc(N(C)S(=O)(=O)c4ccccc4)cc3)cc(=O)n2c1 | 36.5% (active)
87 | CCc1nnc(SCc2cccc(F)c2)nc1CC | 1.39% (inactive)
88 | CCc1c(C)nc2c(OC)cccc2c1Cl | 7.8% (inactive)
89 | CC(C)(C)C1CCc2c(sc3nc(SCC(N)=O)nc(N)c23)C1 (stereo not given) | 0.88% (inactive)
90 | C=CCNc1nnc(C)c2ccccc12 | 1.09% (inactive)
91 | O=C(COC(=O)c1cccc(Br)c1)Nc1cccc2c1C(=O)c1ccccc1C2=O | 13.1% (inactive)
92 | [O-][n+]1c2c(nn1-c1ccc(Cl)c(Cl)c1)-c1nonc1CC2 | -0.16% (inactive)
93 | COc1ccc2c(c1)CCc1cn3ncc(C#N)c3nc1-2 | 5.65% (inactive)
94 | CCOC(=O)c1c(C)oc2cc(Sc3ccccc3)c(O)c(O)c12 | 39% (active)
95 | O=C1c2ccccc2C(=O)N1c1cccc2ccccc12 | 4.16% (inactive)
